Experiment [1] is described as follows: qHTS RealTime-Glo MT Cell Viability Assay in HEK293 cells - 0 hour (AID 1224880). Note: top concentration of the series differs between compounds; nearly all actives have a fitted effect of over 45% in size. The method, boiled down: (§1)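 Luminescence readout at each listed time point; HEK293, 600 cells/well, RealTime-Glo MT reagent added with cells; compounds pinned (23 nL in DMSO) after 5 h at 37 C; continuous culture at 37 C.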
For orientation: Quantitative high-throughput screening tests each substance at several concentrations.

Experiment [2] is described as follows: A CellTox Green Cytotoxicity Assay to monitor cytotoxicity in HEK293 cells - 32 hour (AID 1224881). Note: nearly all actives have a fitted effect of over 40% in size. Note: potency is the fitted concentration of half-maximal effect. The method, boiled down:
(§2)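 Read-out: fluorescence of a cell-impermeant cyanine dye staining DNA of dead cells, proportional to cytotoxicity. HEK293, 600 cells/well with reagent, compound (23 nL DMSO) added after 5 h; reads at 0, 8, 16, 24, 32, 40 h.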

Experiment [3] can be described thus: A CellTox Green Cytotoxicity Assay to monitor cytotoxicity in HepG2 cells - 0 hour (AID 1224882). Note: nearly all actives have a fitted effect of over 35% in size. The method, boiled down: (§3)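 HepG2, 600 cells/well premixed w/ CellTox Green; 5 h settle, 37 C/5% CO2; pintool cpd add (DMSO); 37 C, 40 h; fluorescence read at 0, 8, 16, 24, 32, 40 h.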
Experiment [4] can be described thus: A CellTox Green Cytotoxicity Assay to monitor cytotoxicity in HepG2 cells - 32 hour (AID 1224883). Note: nearly all actives have a fitted effect of over 50% in size. Note: potency is the fitted concentration of half-maximal effect. The method, boiled down:
as §3

Experiment [5] in a line: A CellTox Green Cytotoxicity Assay to monitor cytotoxicity in HEK293 cells - 8 hour (AID 1224884). Note: nearly all actives have a fitted effect of over 35% in size. The method, boiled down: as §2
Experiment [6] can be described thus: qHTS RealTime-Glo MT Cell Viability Assay in HepG2 cells - 16 hour (AID 1224885). Note: nearly all actives have a fitted effect of over 50% in size. The method, boiled down: (§4)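 HepG2 suspension premixed with RealTime-Glo reagents is plated at 600 cells per well and left 5 h at 37 C/5% CO2. Compounds in DMSO then go in, and bioluminescence reflecting viable cell number is recorded over 40 h.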
Experiment [7] is described as follows: qHTS RealTime-Glo MT Cell Viability Assay in HEK293 cells - 24 hour (AID 1224886). Note: top concentration of the series differs between compounds; nearly all actives have a fitted effect of over 50% in size. The method, boiled down: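 Reads taken at 0, 8, 16, 24, 32 and 40 h from the same wells. HEK293 cells (600/well) carried RealTime-Glo reagents from seeding, with compound added after a 5 h settle at 37 C.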
The nature of experiment [8]: qHTS RealTime-Glo MT Cell Viability Assay in HEK293 cells - 8 hour (AID 1224887). Note: top concentration of the series differs between compounds; nearly all actives have a fitted effect of over 50% in size. The method, boiled down:
as §1

Experiment [9] in a line: A CellTox Green Cytotoxicity Assay to monitor cytotoxicity in HEK293 cells - 16 hour (AID 1224888). Note: nearly all actives have a fitted effect of over 35% in size. The procedure, abridged:
as §2

Experiment [10] in a line: qHTS RealTime-Glo MT Cell Viability Assay in HepG2 cells - 0 hour (AID 1224889). Note: nearly all actives have a fitted effect of over 50% in size. The method, boiled down: as §4

A number with no mark means an inactive call. Records with an inconclusive call do not appear. Active and inactive are the calls of the source. Calls come from the whole dose curve; as a rule, active = well fitted curve in the direction sought with a large enough effect in the repeat runs; inconclusive = weak or mixed curves; inactive = no such curve, though single readings can be large; an effect the other way counts as inactive or inconclusive.
% is set by controls: 0 for no effect and ±100 for the full control effect.

Consider `CCC(C(=O)OCCN(CC)CC)c1ccccc1` (stereo not given), for which the Potency entry in experiment [1], in [2], in experiment [3], in experiment [4], in experiment [5] and in experiment [6] was “inactive” each time. Further, the Potency entry in experiment [7], in experiment [8], in [9] and in experiment [10] was “inactive” each time.
Turning to `O=C(O)c1ccccc1NCCc1ccccc1`, the Potency entry in [1], in experiment [2], in experiment [3], in [4], in experiment [5] and in experiment [6] was “inactive” each time. In addition, the Potency result in [7], in experiment [8], in [9] and in experiment [10] was “inactive” throughout.
With `O=C(O)C(Cc1cc(I)c(O)c(I)c1)c1ccccc1` (stereo not given), the Potency result in experiment [1], in [2], in experiment [3], in experiment [4], in [5] and in experiment [6] was “inactive” each time. Besides, the Potency entry in [7], in [8], in experiment [9] and in experiment [10] was “inactive” each time.
Turning to `CC(C)(O)c1ccccc1CC[C@@H](SCC1(CC(=O)O)CC1)c1cccc(/C=C/c2ccc3ccc(Cl)cc3n2)c1`, the Potency entry in [1], in experiment [2], in experiment [3], in experiment [4], in experiment [5] and in experiment [6] was “inactive” throughout. Moreover, the Potency entry in [7], in [8], in experiment [9] and in [10] was “inactive” in each case.
Turning to `C=CC(=C)CCCC(C)(C)OC(C)=O`, the Potency result in experiment [1], in experiment [2], in experiment [3], in [4], in experiment [5] and in experiment [6] was “inactive” each time. Besides, the Potency result in experiment [7], in experiment [8], in experiment [9] and in [10] was “inactive” each time.
With `COc1ccc(CCC(=O)c2c(O)cc(O[C@@H]3O[C@H](CO)[C@@H](O)[C@H](O)[C@H]3O[C@@H]3O[C@@H](C)[C@H](O)[C@@H](O)[C@H]3O)cc2O)cc1O`, the Potency entry in experiment [1], in experiment [2], in experiment [3], in [4], in [5] and in [6] was “inactive” in each case. The Potency result in experiment [7], in experiment [8], in [9] and in [10] was “inactive” throughout.
As to `O=C(O)c1cccc(O)c1`, the Potency result in [1], in [2], in [3], in [4], in experiment [5] and in experiment [6] was “inactive” each time. For the same compound, the Potency entry in [7], in experiment [8], in experiment [9] and in experiment [10] was “inactive” in each case.
Turning to `CCCCCCCCCCCCCCCCBr`, the activity change, negative = cytotoxicity in experiment [1] was 6.45% [at 15.8 µM]; in experiment [7], 6% [at 15.8 µM]; in experiment [8], 3.99% [at 15.8 µM]; in [10], 6.9% [at 15.8 µM]. In addition, the figures for the cytotoxicity increase in experiment [2], in experiment [4] and in experiment [5] were 0.813% [at 15.8 µM], -8.22% [at 15.8 µM] and -1.67% [at 15.8 µM], respectively. For the same compound, the cytotoxicity in [3] was -3.37% [at 15.8 µM]. Besides, in [6], the activity change, negative = cytotoxic is 2.39% [at 15.8 µM]. The activity change in experiment [9] is 2.24% [at 15.8 µM, hits give high values].
As for `O=S1OCCO1`, the Potency result in experiment [1], in [2], in experiment [3], in experiment [4], in experiment [5] and in experiment [6] was “inactive” throughout. The Potency result in experiment [7], in [8], in experiment [9] and in experiment [10] was “inactive” in each case.
Regarding `OCCSc1ccccc1`, the Potency result in experiment [1], in experiment [2], in experiment [3], in experiment [4], in experiment [5] and in experiment [6] was “inactive” throughout. Also, the Potency result in experiment [7], in [8], in experiment [9] and in experiment [10] was “inactive” throughout.
For `C1COCO1`, the Potency result in experiment [1], in experiment [2], in [3], in [4], in experiment [5] and in experiment [6] was “inactive” throughout. Further, the Potency entry in experiment [7], in experiment [8], in experiment [9] and in [10] was “inactive” in each case.
As for `Nc1c(I)cc(I)c(C(=O)N(CCC(=O)O)c2ccccc2)c1I`, the Potency result in experiment [1], in experiment [2], in [3], in experiment [4], in experiment [5] and in [6] was “inactive” throughout. Moreover, the Potency entry in [7], in experiment [8], in experiment [9] and in experiment [10] was “inactive” in each case.
Consider `CC(C)OCC1CO1` (stereo not given), for which the Potency entry in experiment [1], in experiment [2], in experiment [3], in experiment [4], in [5] and in experiment [6] was “inactive” in each case. In addition, the Potency entry in experiment [7], in [8], in experiment [9] and in experiment [10] was “inactive” throughout.
With `CCCCC(CC)COC(=O)COc1ccc(Cl)cc1C` (stereo not given), the Potency entry in [1], in experiment [2], in [3], in [4], in experiment [5] and in [6] was “inactive” each time. The Potency entry in [7], in experiment [8], in experiment [9] and in [10] was “inactive” each time.
On to `Brc1cc(-c2ccc(Br)c(Br)c2Br)cc(Br)c1Br`, for which the Potency entry in experiment [1], in [2], in experiment [3], in [4], in experiment [5] and in experiment [6] was “inactive” in each case. The Potency entry in [7], in experiment [8], in [9] and in [10] was “inactive” each time.
For the compound `CCCC(=O)O[C@]1(C(=O)COC(=O)CC)CC[C@H]2[C@@H]3CCC4=CC(=O)CC[C@]4(C)[C@H]3[C@@H](O)C[C@@]21C`, the activity change, negative = cytotoxicity is 0.536% [at 15.8 µM] in experiment [1], 2.56% [at 15.8 µM] in experiment [7], 0.511% [at 15.8 µM] in experiment [8] and -13.7% [at 15.8 µM] in experiment [10]. Also, the cytotoxicity increase in experiment [2] is -18.3% [at 15.8 µM]; in experiment [4], -8.25% [at 15.8 µM]; in experiment [5], -4.08% [at 15.8 µM]. Besides, the cytotoxicity in experiment [3] was -8.79% [at 15.8 µM]. The activity change, negative = cytotoxic in experiment [6] was 1.6% [at 15.8 µM]. In addition, the activity change in experiment [9] is -13.4% [at 15.8 µM, hits give high values].
Consider `CC(C)(CCl)c1ccccc1`, for which the Potency result in [1], in experiment [2], in [3], in [4], in [5] and in experiment [6] was “inactive” in each case. In addition, the Potency entry in experiment [7], in experiment [8], in [9] and in experiment [10] was “inactive” each time.
For `Cc1nc2ccccc2s1`, the Potency result in experiment [1], in [2], in [3], in experiment [4], in experiment [5] and in experiment [6] was “inactive” throughout. Further, the Potency entry in experiment [7], in [8], in experiment [9] and in [10] was “inactive” throughout.
In the case of `CC(=O)Nc1ccc(N)cc1`, the Potency result in experiment [1], in [2], in experiment [3], in experiment [4], in experiment [5] and in experiment [6] was “inactive” in each case. For the same compound, the Potency entry in [7], in experiment [8], in experiment [9] and in experiment [10] was “inactive” throughout.
As to `CC1CN(c2cc3c(cc2F)c(=O)c(C(=O)O)cn3-c2ccc(F)cc2F)CCN1` (stereo not given), the activity change, negative = cytotoxicity in [1] was 15.1% [at 6.97 µM]; in experiment [7], 6.23% [at 6.97 µM]; in [8], 7.56% [at 6.97 µM]; in [10], -3.32% [at 6.97 µM]. The cytotoxicity increase in [2] was -2.92% [at 6.97 µM]; in experiment [4], 0.181% [at 6.97 µM]; in experiment [5], 1.21% [at 6.97 µM]. The cytotoxicity in experiment [3] is 5.97% [at 6.97 µM]. In [6], the activity change, negative = cytotoxic is 2.01% [at 6.97 µM]. Also, the activity change in experiment [9] was -0.883% [at 6.97 µM, hits give high values].
`NC(=O)Nc1ccc(Cl)c(Cl)c1`: the Potency result in experiment [1], in experiment [2], in experiment [3], in experiment [4], in experiment [5] and in experiment [6] was “inactive” throughout. Moreover, the Potency entry in experiment [7], in experiment [8], in [9] and in experiment [10] was “inactive” throughout.
Take `Cc1cc(O)c(C(C)C)cc1Cl`: the Potency result in experiment [1], in [3], in experiment [5], in experiment [6], in experiment [7] and in [8] was “inactive” in each case. The Potency entry in experiment [9] and in [10] was “inactive” throughout. Besides, the Potency in experiment [2] is 38.9 µM (active); in experiment [4], 34.7 µM (active).
Turning to `CC(C)(C)C(=O)O`, the Potency entry in experiment [1], in [2], in [3], in experiment [4], in experiment [5] and in [6] was “inactive” in each case. In addition, the Potency result in experiment [7], in [8], in experiment [9] and in experiment [10] was “inactive” throughout.

Source of the values: PubChem BioAssay (Tox21).
